# Data taken from PubChem BioAssay AID686979 (National Center for Advancing Translational Sciences (NCATS), 2013).
# The campaign covered roughly 420,000 compounds. About 50,000 (12%) were called active. A call without a number means that no potency is given here. Not shown: some 26% with an inconclusive outcome. Calls come from the whole dose curve; as a rule, active = well fitted inhibition curve with a large enough effect; inconclusive = small, poorly fitted or top-dose-only effect; inactive = flat fitted curve, though single readings scatter. This excerpt belongs to a sample that is enriched for actives.
# Assay: qHTS for Inhibitors of human tyrosyl-DNA phosphodiesterase 1 (TDP1): qHTS in cells in presence of CPT; note: nearly all actives have a fitted effect of over 55% in size
# Conditions: chicken DT40 Tdp1-/-;hTDP1 cells + 20 nM CPT, ATP luminescence, 48 h; series mostly up to 46.2 µM
# Method in brief: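 Chicken DT40 Tdp1-/- cells complemented with human TDP1, 400 cells/well, exposed to compounds plus 20 nM camptothecin for at least 48 h at 37 C; viability read as ATP content by CellTiter-Glo luminescence.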
# Potency is the fitted concentration of half-maximal effect.
Structure (SMILES),Potency,"activity change, negative = growth inhibition"
CCOc1ccc(NC(=O)CN(C)C(=O)c2c(C)noc2C)cc1OCC,inactive,
O=C1CC(c2c(F)cccc2Cl)C(n2cncn2)C(O)=C1C1NCCc2ccccc21 (stereo unspecified),inactive,
CCCCn1c(N)c(N(CCC(C)C)C(=O)c2ccc([N+](=O)[O-])o2)c(=O)[nH]c1=O,inactive,
COCCNC(=O)CCCN1C(=O)c2ccccc2Sc2ncccc21,inactive,
CC(C)Sc1ncnc2c1cnn2-c1ccccc1,inactive,
Clc1ccc2nc(-c3ccccc3)nc(C(Cl)Cl)c2c1,0.164 µM (active),
CCn1cc(C(=O)N(C)Cc2ccccc2)c(=O)c2cc(S(=O)(=O)N3CCCCCC3)ccc21,inactive,
Cn1c(=O)c(CCc2ccccc2)nc2cnc(Nc3ccccc3)nc21,inactive,
CCC(=O)Nc1ccc(C(=O)Nc2ccc3c(c2)C(=O)N(CC2CCCO2)C3=O)cc1 (stereo unspecified),inactive,
CCOC(=O)c1ccc(-n2c(CCC(=O)O)ccc2-c2ccccc2)cc1,inactive,
O=C(O)C(F)(F)C(NCc1ccccc1)c1ccccc1 (stereo unspecified),inactive,
CN1CC(=O)N=C1N,inactive,
CCCCN(C(=O)C(CCSC)N1C(=O)c2ccccc2C1=O)c1c(N)n(CCC)c(=O)[nH]c1=O (stereo unspecified),inactive,
Cc1nc(C)c(-c2csc(NCCc3ccccc3)n2)s1,14.6 µM (active),
Cc1cccc(C(=O)NCC(=O)OCC(=O)N2CC3(C)CC2CC(C)(C)C3)c1 (stereo unspecified),inactive,
CCN(CCCNC(=O)c1c(C)oc2ncn(CC(C)C)c(=O)c12)Cc1ccccc1,inactive,
NS(=O)(=O)c1ccc(NC(=O)COC(=O)c2ccc(Cl)nc2)cc1,inactive,
COc1cc(NC(=O)COc2ccccc2Cl)ccc1NC(=O)C(C)C,inactive,
Cc1nc2cccnc2nc1C,inactive,
CC(C)CC(=O)NCC(c1ccc2c(c1)OCO2)N1CCN(c2ccc(F)cc2)CC1 (stereo unspecified),16.4 µM (active),
Cc1nn(-c2ccccc2)c(Cl)c1/C=C/C(=O)c1ccc(O)cc1,inactive,
COc1ccc(-c2onc(C)c2C)cc1S(=O)(=O)NCCc1ccccc1,20.6 µM (active),
COc1ccc(C2(O)C(=O)Nc3ccccc32)cc1 (stereo unspecified),inactive,
CC1(C)NC(=O)N(CC(=O)Nc2cc(C(F)(F)F)cc(C(F)(F)F)c2)C1=O,inactive,

Structure (SMILES),Potency,"activity change, negative = growth inhibition"
CN(C)S(=O)(=O)c1cccc(C(=O)Nc2cccnc2)c1,inactive,
C=CCNc1cnn(-c2ccc(C)cc2)c(=O)c1Cl,inactive,
C#CCOCCOCCOCCNc1nc(N2CCOCC2)nc(N2CCN(C(=O)[C@H](Cc3ccc(O)cc3)n3cc(CCO)nn3)CC2)n1,inactive,
Cc1sc2nc(CSCC(=O)Nc3c(Cl)cccc3Cl)[nH]c(=O)c2c1C,7.31 µM (active),
CC(C)C[C@H](NC(=O)C1CCC(CNC(=O)[C@@H]2CCCN2C(=O)OC(C)(C)C)CC1)C(=O)O (stereo partly specified),inactive,
CC/C(C)=N/Nc1nc2sc3c(c2c(=O)[nH]1)CC(C)(C)OC3,inactive,
CSc1ccccc1NC(=O)CCS(=O)(=O)c1nc(-c2cccs2)cc(C(F)(F)F)n1,10.3 µM (active),
CN(C)c1nc(=Nc2cccc(Cl)c2)ss1,0.206 µM (active),
COc1ccc2c(c1)CCc1cnc(-n3ncc(C(=O)NCc4cccnc4)c3C3CC3)nc1-2,,-5.66% [at 9.04 µM] (inactive)
CC(C)(C)c1ccc(C(=O)N2CCN(CCNC(=O)C(=O)Nc3ccc(F)cc3)CC2)cc1,16.4 µM (active),
CC1(C(=O)NS(=O)(=O)c2cccc(OC(F)F)c2)CCN1C(=O)C1CC1 (stereo unspecified),inactive,
Cc1cc(OCCN2CCCC2)cc(C(C)C)c1,inactive,
CC[n+]1c(C)n(-c2ccccc2)c2ccc(NC(C)=O)cc21,6.51 µM (active),
O=C(Cc1ccc([N+](=O)[O-])cc1)Nc1ccc(C(=O)N2CCOCC2)cc1,inactive,
O=C(OCCN1CCOCC1)C1(c2ccccc2)CCCCC1,inactive,
Cc1ccc(/C=N/NC(=O)C2=NNC(c3ccccc3)(c3ccccc3)C2)c(O)c1,4.61 µM (active),
Cc1ccccc1CN1CCN(CC(=O)NCc2ccccn2)C1=O,inactive,
NNc1nnc(Cc2ccncc2)c2ccccc12,inactive,
CC1(C)O[C@@H]2CC3C4C[C@H](F)C5=CC(=O)C=CC5(C)C4C(O)CC3(C)[C@]2(C(=O)CO)O1 (stereo partly specified),inactive,
O=C(CCc1cn(Cc2ccc(F)cc2)c2ccccc12)NC1CCCCC1,inactive,
COc1ccc(N)cc1NC(=O)CN1CCOCC1,inactive,
COc1ccc(N(CC(=O)N2CCOCC2)S(=O)(=O)c2ccccc2)cc1Cl,inactive,
O=C(CSC1=Nc2ccccc2C2=NC(CC(=O)NCc3ccco3)C(=O)N12)NCc1ccco1 (stereo unspecified),inactive,
CCn1c(SCC(=O)NNC(=O)c2ccc(OC)cc2)nnc1C(C)C,inactive,

Structure (SMILES),Potency,"activity change, negative = growth inhibition"
N#Cc1cccc(-c2nc3cnc(N4CCNCC4)nc3n(C3CC3)c2=O)c1,5.17 µM (active),
O=C(OCC(=O)N1CCCCCC1)c1cnc(Cl)c(Cl)c1,inactive,
CCCNC(=O)CCc1c(C)nc2c(c(C)nn2-c2ccccc2)c1C,inactive,
CC(=O)Nc1cc(-c2ccccc2F)cn2c(-c3cccc(C(F)(F)F)c3)cnc12,inactive,
CCc1nc2ccc(C(=O)Nc3cccc(OC)c3)cn2c1N(CCC(C)C)CCN(C)C,inactive,
COc1ccc(CCNC(=O)CCCCCNC(=O)N2CCn3c2nc2ccccc23)cc1OC,inactive,
CC(C)C[C@H](NC(=O)Nc1cccc(C(F)(F)F)c1)C(=O)O,inactive,
Cc1cccc(NC(=O)C2CCN(S(=O)(=O)c3cccc4cccnc34)CC2)c1,inactive,
Cc1ccc(NC(=O)C2CCCN2C(=O)OCc2ccccc2)cc1C (stereo unspecified),inactive,
Cc1cc2cc3c(N)[nH]nc3nc2cc1C,inactive,
Cc1cccc(C)c1NC(=O)NC1=CCCN1C,inactive,
CCn1c(NCCc2ccc(OC)c(OC)c2)nc2c1c(=O)n(C)c(=O)n2C,9.2 µM (active),
NC(=O)C1CCN(C(=O)CC2C(=O)NCCN2Cc2cccc(Oc3ccccc3)c2)CC1 (stereo unspecified),inactive,
CC(=O)Nc1ccc(NC(=O)CSCc2cnn(-c3ccccc3)c2-n2cccc2)cc1,inactive,
O=C(Cn1cnc2ccccc2c1=O)NNC(=O)c1ccccc1F,inactive,
COc1ccc(Cc2nnc(SCC(=O)Nc3ccc(C)c(Cl)c3)[nH]c2=O)cc1,inactive,
CC[n+]1cc(C)ccc1/C=C/c1ccc(N(C)C)cc1,0.0291 µM (active),
CN[C@@H]1[C@@H](O)[C@@H](O[C@@H]2[C@H](O)[C@H](O[C@H]3OC(CN)=CC[C@H]3N)[C@@H](N)C[C@H]2N)OCC1(C)O (stereo partly specified),inactive,
O=C(NCCc1ccc(Cl)cc1)C1CCCN1C(=O)NCc1ccccc1 (stereo unspecified),inactive,
N#C/C=C/N1CCN(Cc2ccc3c(c2)OCO3)CC1,inactive,
COC(=O)/C=C\C(=O)Nc1cccc([N+](=O)[O-])c1,1.03 µM (active),
COc1ccc(CN2CCN(Cc3ccc(OC)c(OC)c3OC)CC2)cc1,inactive,
O=C(Nc1ccc(Cl)cc1)C1c2cccc[n+]2CC(=O)N1Cc1ccc2c(c1)OCO2 (stereo unspecified),1.3 µM (active),
